Screening data from PubChem.
Compounds with a hit are over-represented: about 14% of the library has one in this group of screens.
Pf growth 96h: P. falciparum growth inhibition at 96 hours; P. falciparum luciferase reporter growth, 96 h; 320,000 compounds, 6.9% hits; Potency, µM (top dose mostly 28.7 µM), for the others: top-dose activity change, negative = inhibition, actives largely listed as inhibitors; AID 504834; also: potency is read from the fitted curve at half-maximal effect
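Two-generation exposure (96 h) targets delayed-death phenotype. Reporter parasites carrying integrated firefly luciferase, in red cells at 2% hematocrit and 0.05% parasitemia final, kept at 37 C, 5% CO2; luminescence loss indicates inhibition.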
FBPA Giardia inh: Giardia lamblia aldolase inhibition | purified Giardia FBPA | 290,000 compounds, 0.71% hits | AID 2451 | Potency, µM (top dose mostly 59.6 µM), inactives show top-dose activity, negative = inhibition, actives largely listed as inhibitors | A8B2U2; also: potency is read from the fitted curve at half-maximal effect; nearly all actives have a fitted effect of over 55% in size
Target sequence (A8B2U2 whole entry, looked up): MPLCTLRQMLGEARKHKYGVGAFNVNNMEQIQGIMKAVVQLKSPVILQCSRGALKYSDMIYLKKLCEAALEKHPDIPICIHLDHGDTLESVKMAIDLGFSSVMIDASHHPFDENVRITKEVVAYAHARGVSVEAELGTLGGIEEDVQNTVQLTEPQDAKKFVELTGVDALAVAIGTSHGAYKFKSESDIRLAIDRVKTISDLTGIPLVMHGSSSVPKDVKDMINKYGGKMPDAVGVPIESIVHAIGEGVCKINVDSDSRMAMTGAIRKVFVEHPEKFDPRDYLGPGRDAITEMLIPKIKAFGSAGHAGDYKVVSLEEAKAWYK
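40 nM FBPA preincubated 10 min at RT with compound (up to 57.5 uM final), then substrate plus GAPDH/TPI/NAD/arsenate coupling and diaphorase/resazurin added. Fluorescence read after 20 min at RT, 525/598 nm.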
Pf growth 48h: inhibits P. falciparum growth in the first generation, 48 h; P. falciparum luciferase growth in erythrocytes, 48 h; Potency, µM (doses to about 28.7 µM), for the others: at the top dose activity change, negative = inhibition, hits mostly inhibitors; 310,000 compounds, 5.9% hits; AID 504832; also: potency is read from the fitted curve at half-maximal effect
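Erythrocytes infected with P. falciparum carrying an integrated firefly luciferase reporter (2% hematocrit, 0.1% parasitemia final) were exposed to compounds in RPMI 1640 with 0.5% Albumax at 37 C, 5% CO2. Growth inhibition was scored as reduced luminescence.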
Sm TGR block: inhibitors of Schistosoma mansoni thioredoxin glutathione reductase; 360,000 compounds, 3% hits; purified TGR, DTNB reduction, TNB absorbance 405 nm; Potency, µM (titrated, usually from 114 µM), for the others: at the highest dose activity change, negative = inhibition, hits mostly inhibitors; Q962Y6; AID 485364; also: potency is read from the fitted curve at half-maximal effect; nearly all actives have a fitted effect of over 60% in size
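First, TGR (20 nM dispensed) and NADPH were mixed with compound. Second, a 15 min room-temperature incubation followed. Third, further NADPH and then DTNB were added to start the reaction. Finally, TNB absorbance was monitored kinetically.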
HCMV inh: inhibitors of human cytomegalovirus. HFF cells, HCMV-luciferase reporter, 72 h; stronger effect = lower value. activity change, negative = inhibition, % at 57.5 µM. 410,000 compounds, 4.5% hits; in the data active = activity change below about -60%; inconclusive = no clear call, values can overlap the other calls; inactive = above about -39%
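Two-dose cell screen: HFF monolayers treated with compounds and infected with luciferase-expressing HCMV at 1 PFU/cell, 72 h at 37C, then lysed for luciferase measurement.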
Active calls of the source: *; ? = inconclusive; nt = no result given; [ ] = dose if it differs, or a comment. Unless noted, calls follow the shape of the dose curve; as a rule, active = well fitted curve in the direction sought with a large enough effect; inconclusive = small, poorly fitted or top-dose-only effect, or another doubt; inactive = no such curve, though single readings can be large; an effect the other way counts as inactive or inconclusive. % is scaled to controls: 0 for no effect and ±100 for the full control effect.

SMILES | Pf growth 96h | FBPA Giardia inh | Pf growth 48h | Sm TGR block | HCMV inh
Cc1ccccc1OCC(=O)OCc1cc(=O)n2nc(-c3cccs3)sc2n1 | nt | nt | nt | 7% | 21
O=C(Cn1cnc2c(nnn2Cc2ccc(Cl)cc2)c1=O)c1ccccc1 | ? | -5% | 16% | 2% | -71*
CCCC(C)c1oc(=O)cc(O)c1C (centres undefined) | nt | nt | nt | nt | -19
CN1C(=O)/C(=C/c2ccc(N3CCCCCC3)o2)C(=O)NC1=S | 378% | -7% | 421% | 40µM* | -2
Cc1cc(C)nc(SCC(=O)c2ccc([N+](=O)[O-])cc2)n1 | 0% | 11% | 1% | -23% | -36
CN1C(=O)C(Cc2nc3ccccc3c(=O)n2-c2ccccc2)c2ccccc21 (centres undefined) | ? | -7% | ? | -1% | -23
CN(C(=O)c1ccccc1OC1CCN(S(C)(=O)=O)CC1)C1CCOC1 (centres undefined) | -7% | 3% | 25% | 7%[57.1 µM] | -7
O=C(CSc1ccc(F)cc1)N1CCOCC1 | 26% | 7% | 14%[0.00184 µM] | 4% | -88*
CN1/C(=C\C=C\C2=[N+](C)c3ccc4ccccc4c3C2(C)C)C(C)(C)c2ccccc21 | 0.33µM* | nt | 1.3µM* | -3% | nt
CCOc1cc(/C=N/NS(=O)(=O)c2ccc(OC)cc2)ccc1OCCN1CCOCC1 | 5.2µM* | 8% | 0% | -18% | -24
CCN(CC)S(=O)(=O)c1cccc(C(=O)NC(C(=O)Nc2nnc(C3CC3)s2)C(C)C)c1 (centres undefined) | 8.3µM* | 1% | ? | 53% | 2
C/C(=N/NC(=O)CN1CCN(Cc2ccccc2)CC1)c1ccc([N+](=O)[O-])cc1 | -25% | 20% | -8% | 0% | -2
Cc1c(NC(=O)C2CCCN2S(=O)(=O)c2cccc3nsnc23)cccc1C(=O)O (centres undefined) | 9.3µM* | 0% | nt | 0% | -6
CCOc1ccc(CCNC(=O)COn2nnc3ccc(S(=O)(=O)N4CCOCC4)cc32)cc1OCC | 9.3µM* | nt | ? | -2% | -4
O=C(Nc1cccc(Cl)c1)c1ccc(-n2cncn2)c([N+](=O)[O-])c1 | ? | -6% | 12µM* | -1% | 9
Cc1ccc2c(c1)NC(c1cccs1)C1=C(CC(C)(C)CC1=O)N2 (centres undefined) | -8% | -1% | 1% | 1% | 21
CCCCCCCn1c(=O)c(C(=O)Nc2cnccn2)c(O)c2ccccc21 | ? | -4% | ? | 2% | -62*
Cn1cc(-c2nc3cnc(N4CCNCC4)nc3n(Cc3ccc(F)cc3)c2=O)c2ccccc21 | nt | 5% | nt | nt | nt
COc1ccc(C2NC(=O)C(C#N)=C(S)N2c2ccc(C)cc2)cc1OC (centres undefined) | -22% | ? | 15% | 2% | -65*
CCN(C(=O)COC(=O)/C=C/c1cnc2ccccc2n1)c1ccccc1 | ? | -3% | -7% | -13% | -89*
CCOC(=O)c1c(C)c(-c2ccccc2)n(CC(=O)Nc2cccc(C)c2C)c1C | nt | nt | nt | 9% | 12
O=c1[nH]cnc2c1nc(Cl)n2C1OC(CO)C(O)C1O (centres undefined) | nt | 4% | nt | nt | nt
COCCNc1ncnc2c1cnn2-c1ccc(Cl)cc1 | nt | 0% | nt | -1% | 262
O=C(c1ccc2c(c1)OCO2)N1CCN(S(=O)(=O)c2ccc(Cl)cc2)CC1 | 6% | 4% | ? | 5% | -13
Cc1ccccc1CNC(=O)C(=O)NCC(c1ccco1)S(=O)(=O)c1cccs1 (centres undefined) | nt | nt | nt | ? | -22
SMILES | Pf growth 96h | FBPA Giardia inh | Pf growth 48h | Sm TGR block | HCMV inh
O=C1NN=C2CCCCCCCCCCC12 (centres undefined) | nt | nt | nt | nt | -18
C=CCn1c(-c2ccc(OC)cc2)nc2nc3ccccc3nc21 | nt | 3% | -23% | -24% | 8
CCN(Cc1ccccc1)c1ncnc2c1cnn2-c1ccc(F)cc1 | nt | nt | nt | 11% | 70
COc1ccc(/C=C/c2nc3ccccc3c(=O)o2)cc1 | 178% | -1% | 166% | 7% | -95*
CCCSP1(=S)NCCCO1 (centres undefined) | 3% | -3% | 7% | 0% | -101*
CC(=O)c1cccc(NC(=O)/C=C/c2ccc([N+](=O)[O-])s2)c1 | ? | -3% | -6% | 4% | -96*
CCOC(=O)CC(=O)CSc1nc2ccccc2c(=O)n1-c1ccc(C(=O)NCCOC)cc1 | ? | 0% | 5.2µM* | 0% | ?
O=C(COc1ccc([N+](=O)[O-])cc1)N1CCC(c2nc3ccccc3s2)CC1 | nt | nt | nt | ? | -61*
O=C1C=C(c2ccc(CO)cc2)C[C@@H](c2ccc3c(c2)OCO3)C1 | ? | nt | -20% | 1% | 27
